Sampled rows, rich in hits. Any-hit rate of the full collection: about 8%.
HT1080-NT tox – kills 2HG-producing HT-1080-NT fibrosarcoma cells; HT-1080-NT fibrosarcoma viability, CellTiter-Glo ATP luminescence, 48 h; Potency, µM (highest dose often 46.1 µM), for inactives: at the top dose activity, negative = less viability, most hits filed as cytotoxic; hit rate 1.6% among 360,000;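 further: NT is the 2HG producing partner of a matched IDH1 knockdown line; 0% = DMSO-treated cells and -100% = media-only wells without cells; nearly all actives have a fitted effect of over 55% in size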
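Luminescent CellTiter-Glo readout after 48 hours of compound exposure at 37 degrees C defined viability of HT-1080-NT cells. Activity was normalized to DMSO wells and cell-free media wells; concentration-response curves were fitted and assigned curve classes.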
KB-3-1 tox – kills parental KB-3-1 adenocarcinoma cells; KB-3-1 viability, CellTiter-Glo ATP luminescence, 72 h; Potency, µM (highest dose often 46.1 µM), most hits filed as cytotoxic; hit rate 1.4% among 400,000; further: on the % scale 0 is the no-effect control and ±100 the full control effect; nearly all actives have a fitted effect of over 60% in size
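Multi-concentration cytotoxicity screen in KB-3-1 cells grown in DMEM lacking phenol red with 10% FBS. After 72 h at 37 °C with compound, ATP-dependent luminescence was recorded.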
MCF10A rerep – DNA re-replication induction in MCF 10a cells. AID 624296. Potency, µM (doses to about 46.1 µM), for inactives: at the highest dose activity, positive = re-replication, actives largely listed as activators. hit rate 2.9% among 350,000. MCF 10A DNA re-replication, Hoechst nuclear intensity, 48 h; further: % of control where 0% means no effect; nearly all actives have a fitted effect of over 50% in size
SW480 rereplic – induces DNA re-replication in SW480 colon adenocarcinoma cells; Potency, µM (doses to about 46.1 µM), inactives show at the highest dose re-replication activation, usual class: activators; hit rate 1.8% among 340,000; SW480 DNA re-replication, Hoechst DNA content imaging, 48 h; further: % of control where 0% means no effect; nearly all actives have a fitted effect of over 55% in size
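Per well, 250 cells were exposed to pinned compound for 48 hr. Nuclear DNA was visualised with Hoechst (40 min, 37 C) and total object intensity recorded by fluorescence scanning.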
HT1080 IDH1KD tx – HT-1080 IDH1 knockdown cell toxicity (counter line). HT-1080 IDH1 knockdown viability, ATP luminescence, 48 h. Potency, µM (doses to about 46.1 µM), inactives show at the highest dose activity, negative = toxicity, most hits filed as cytotoxic. hit rate 2% among 360,000. AID 686971;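 further: 0% = DMSO wells and -100% = cell-free medium wells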
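CellTiter-Glo luminescence after 48 h compound exposure at 37 degrees C of IDH1-knockdown HT-1080 cells in 5% FBS RPMI. %Activity scaled between DMSO wells and cell-free media wells, with curves fitted and assigned curve classes.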
KB-V1 cytotox – kills drug-selected multidrug resistant KB-V1 cells | KB-V1 MDR cells viability, CellTiter-Glo, 72 h | Potency, µM (series often up to 46.1 µM), usual class: cytotoxic | hit rate 3.4% among 400,000; further: on the % scale 0 is the no-effect control and ±100 the full control effect; nearly all actives have a fitted effect of over 60% in size
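qHTS viability screen in drug-selected KB-V1 MDR cells: 72 h compound treatment at 37 degrees C, ATP luminescence end point.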
* marks the source's active call; other numbers are inactive results; i = inactive; ? = inconclusive; / = no result shown; ! = not confirmed by another sample; [ ] = remark or other dose. The call rests on the fitted dose curve; in most records, active means well fitted curve in the direction sought with a large enough effect; inconclusive means small, poorly fitted or top-dose-only effect, or another doubt; inactive means no such curve, though single readings can be large; an effect the other way counts as inactive or inconclusive. Potency means the concentration at half of the fitted maximal effect.

SMILES	HT1080-NT tox	KB-3-1 tox	MCF10A rerep	SW480 rereplic	HT1080 IDH1KD tx	KB-V1 cytotox
Cn1c(SCC(=O)Nc2cccc(Br)c2)nnc1-c1cc2ccccc2o1	-4%	i	5%	20%	1%	16µM*
CCNS(=O)(=O)c1ccc(CCC(=O)N2CCN(Cc3ccccc3)CC2)cc1	2%	i	-6%	-13%	11%	i
CCC1=NN(C(=O)COc2ccccc2)C(O)(c2ccncc2)C1 (stereo not given)	15%	i	2%	6.5µM*	17%	i
CC(=O)Nc1ccc(S(=O)(=O)NCCc2ccccn2)cc1	13%	i	-5%	0%	16%	i
N#Cc1ccc(NC(=O)COc2ccccc2C(=O)Nc2ccccc2)cc1	/	i	/	/	/	?
O=c1c2ccccc2c(C=Nc2cccc(O)c2)c(O)n1-c1ccc2c(c1)OCO2	-6%	?	15µM*	?	1%	i
CC(=O)Nc1ccc(S(=O)(=O)N2CCN(c3ccc(C)c(C)c3)CC2)cc1	/	i	/	/	/	i
COc1ccc(-n2cnc3sc4c(c3c2=O)CCCC4)cc1	1%	i	10%	?	-17%	16µM*
COc1cnc(-c2ccccn2)nc1Sc1ccccc1	?	i	7%	?	-18%	i
O=C1[C@H](Cc2ccccc2)NCCCC[C@@H](c2ccc(Cl)cc2)N1Cc1ccccc1	?	?	26%	2%	?	23µM*!
Cc1nc(-c2ccc(S(=O)(=O)N3CCN(c4cccc(Cl)c4)CC3)cc2)co1	/	i	/	/	/	i
COc1cc(C(=O)ON=C2C=C(C)C(=O)C(C)=C2)cc(OC)c1OC	-6%	i	?	?	-9%	i
COc1ccc(N2CC(C(=O)N[C@@H](C)C(=O)NC3CCCCC3)CC2=O)cc1 (stereo not given in full)	4%	i	3%	-1%	0%	?
CC(C)(C)c1ccc(Oc2ccc(NC(=O)c3cccs3)cn2)cc1	15µM*	?	?	-1%	12µM*	?
COc1ccc(C)c2sc(N(CCCN(C)C)C(=O)c3ccc(S(=O)(=O)N4CCc5ccccc5C4)cc3)nc12	?	?	16µM*	?	?	10µM*
CCOC(=O)C1=C(C)NC(=O)NC1c1ccc(-c2ccc(Cl)cc2)o1 (stereo not given)	-24%	?	?	1%	?	21µM*
COc1ccc(/C=N/Nc2nncn2N)cc1Br	16µM*	i	-6%	15%	?	i
O=C(c1ccc(OC2CCN(Cc3ccccc3C(F)(F)F)CC2)cc1)N1CCCCC1	-15%	?	?	?	?	16µM*
CCc1cc2c(=O)n(Cc3ccco3)c(SCc3c(C)noc3C)nc2s1	?	5.8µM*	3.3µM*	2.6µM*	15µM*	2.9µM*
Cc1ccc(NC(=O)CSc2nc(=O)n(Cc3ccccn3)c3c2CCC3)cc1F	/	i	/	/	/	i
CC(=O)N1CCc2cc(CNC(=O)Nc3ccccc3C(F)(F)F)ccc21	/	i	/	/	/	i
O=C(O)CCCCn1c(SCC(=O)Nc2ccccc2C(F)(F)F)nc2ccsc2c1=O	-2%	i	-6%	-3%	-1%	i
O=C(CCCCCCC(=O)Nc1ccccc1)NO	/	8.2µM*	15µM*	3.7µM*	/	1.3µM*
Cc1ccc(S(=O)(=O)C2(C(=O)N3CCN(c4ccccc4F)CC3)CC2)cc1	?	i	15%	3%	16%	i
CC(=O)Nc1cc2c(cc1[N+](=O)[O-])-c1ccccc1C2O (stereo not given)	1%	i	18µM*	?	-6%	i
SMILES	HT1080-NT tox	KB-3-1 tox	MCF10A rerep	SW480 rereplic	HT1080 IDH1KD tx	KB-V1 cytotox
O=C1c2ccc3c4c(ccc(c24)C(=O)N1c1cccc(O)c1)C(=O)N(c1cccc(O)c1)C3=O	?	16µM*	13µM*	2.6µM*	?	i
C=CCSc1nc(-c2ccc(OC)cc2)c(C#N)c(=O)n1CC=C	-33%	i	21µM*	-2%	?	i
C=CCC1(CC=C)CCCN1C(=O)c1cc(COc2ccc(C)nc2)on1	21µM*	?	26%	-20%	2.9µM*	i
CN1CCN(c2nc3c(c(=O)n(C)c(=O)n3C)n2Cc2cccc(Br)c2)CC1	-5%	i	?	-22%	-4%	i
COc1cc(C2C3=C(COC3=O)Oc3cc4c(cc32)OCO4)cc(OC)c1OC(C)=O (stereo not given)	?	0.23µM*	?	0.13µM*	?	0.65µM*
Cc1ccccc1C(=O)Nc1ccc2nc3n(c(=O)c2c1)CCCC3	1%	i	-4%	?	9%	i
C=CCNC(=O)c1cc(Cl)cc(Cl)c1	12%	i	-3%	2%	13%	i
COC(=O)c1cc(C)cc(=O)o1	4%	i	-3%	-28%	12%	i
Cc1nc(NCC2CCCO2)nc2c1C(=O)CC(C)C2 (stereo not given)	7%	i	-1%	4%	11%	i
Cn1c(CN2CCCCC2)nc2cc(NC(=O)c3ccc(Cl)cc3)ccc21	?	?	23µM*	?	?	?
N#CCC1c2ccccc2CCN1C(=O)Nc1cccc(C(F)(F)F)c1 (stereo not given)	13µM*	?	-4%	1%	?	i
Cc1ccccc1-c1cc(C(=O)Nc2sc(C)c(C)c2C(N)=O)c2ccccc2n1	?	i	-6%	0%	?	16µM*
COC(=O)c1[nH]c2ccc(C)cc2c1NC(=O)CN1CCCC(C)(C)C1	-28%	21µM*	?	-6%[9.22 µM]	-24%	?
CCOC(=O)[C@]12CCC=C1N(Cc1ccc(Cl)cc1Cl)C(=O)[C@H](CC(=O)NCc1ccc(OC)c(OC)c1)C2	?	7.3µM*	/	/	-29%	5.2µM*
COc1cccc(OCC(O)CN2CCN(CCN3C(=O)c4cccc5cccc(c45)C3=O)CC2)c1 (stereo not given)	-28%	i	-39%	?	?	?
COCc1cc(C)nc2sc(C(=O)Nc3nccs3)c(N)c12	10%	i	16µM*	0%	6%	i
COc1cc(/C=N/NC(=O)c2ccc(O)cc2)ccc1Oc1ccc([N+](=O)[O-])cn1	?	i	3%	19%	18µM*	i
CCOC(=O)c1c(NC(=O)CSc2nc3ccccc3s2)sc(C)c1C	-2%	i	?	0%	-2%	13µM*
CN(CC(=O)Nc1ccc(S(=O)(=O)N2CCCC2)cc1)Cc1c(F)cccc1Cl	-9%	?	9%	6%	1%	7.3µM*
COc1cccc(C2c3cc4c(cc3OC(C)(N3CCCC3)C2C)OCO4)c1O (stereo not given)	?	?	?	18µM*	?	16µM*
COc1cccc(-c2nc(N3CCCC3)c3ccccc3n2)c1O	9%	i	?	1%	5%	i
